pCIP destab: lowers stability of the mouse p/CIP coactivator protein; Q05BA5; F442A p/CIP-EGFP cells, EGFP fluorescence, 16 h; decrease of EGFP signal, % at 10 µM; hit rate 0.01% among 290,000; AID 1984;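 active = EGFP signal decrease of at least 30% at 10 µM or well 3 SD below plate mean, unless failing retest; inactive = the rest, including hits failing retest or dose response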
HIF act: HIF pathway transcriptional activation. U2OS HRE-luciferase reporter, luminescence; normalized: DMSO 0%, desferrioxamine 100%. activation, % at 7.5 µM (by protocol). hit rate 0.32% among 300,000. AID 1910;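 active = mean activation of at least 10% of the iron chelator positive control signal, with at least half of replicates also reaching 10%; inconclusive = mean and replicate majority disagree about reaching 10%; inactive = mean and most replicates under 10%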
AHR act: activates the human aryl hydrocarbon receptor | activation, % at 5 µM | hit rate 2.5% among 320,000 | P35869 | AID 2796 | AHR-responsive luciferase reporter cells, luminescence; in the data active = activation above about 47%;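 note: 0% = vehicle wells and 100% = reference agonist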
Target sequence (P35869 whole entry, looked up): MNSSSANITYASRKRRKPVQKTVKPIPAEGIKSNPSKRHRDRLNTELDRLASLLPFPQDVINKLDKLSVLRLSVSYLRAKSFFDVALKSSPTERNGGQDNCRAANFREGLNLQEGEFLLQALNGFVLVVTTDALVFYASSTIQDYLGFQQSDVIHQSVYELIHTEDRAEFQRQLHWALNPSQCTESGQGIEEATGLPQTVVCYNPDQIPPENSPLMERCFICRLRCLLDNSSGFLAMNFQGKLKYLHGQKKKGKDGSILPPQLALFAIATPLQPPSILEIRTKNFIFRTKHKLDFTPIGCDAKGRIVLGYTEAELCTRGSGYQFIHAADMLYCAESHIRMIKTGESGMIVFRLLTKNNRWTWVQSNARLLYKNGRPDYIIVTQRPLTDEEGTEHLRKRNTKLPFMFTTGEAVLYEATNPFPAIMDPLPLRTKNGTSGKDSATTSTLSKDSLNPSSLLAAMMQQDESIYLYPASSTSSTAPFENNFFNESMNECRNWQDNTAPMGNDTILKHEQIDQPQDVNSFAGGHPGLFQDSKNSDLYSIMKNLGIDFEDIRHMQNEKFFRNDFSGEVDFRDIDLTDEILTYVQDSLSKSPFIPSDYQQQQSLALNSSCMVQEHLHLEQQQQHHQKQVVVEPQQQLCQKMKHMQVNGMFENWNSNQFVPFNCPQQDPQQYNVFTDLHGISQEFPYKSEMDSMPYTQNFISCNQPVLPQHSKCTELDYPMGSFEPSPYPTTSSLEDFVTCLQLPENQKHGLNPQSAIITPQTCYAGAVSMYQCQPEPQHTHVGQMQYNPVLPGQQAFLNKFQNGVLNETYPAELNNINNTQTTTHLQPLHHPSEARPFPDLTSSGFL
PolyA inh: inhibitors of polyadenylation in S. cerevisiae | activity score, % at 12 µM | hit rate 0.02% among 300,000 | AID 1875 | S. cerevisiae SKY197-pL101 polyadenylation reporter, beta-gal luminescence; efflux-impaired pdr1/pdr3 knockout yeast; score 100 = 6 SD above DMSO;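 active = lowest replicate activity score at least 50, where 100 means six control SD above control mean; inconclusive = lowest score under 50 but half or more replicates reach 50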;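 note: yeast exposed to compound for 9 h at 30 °C; higher score means more reporter readthrough which indicates perturbed polyadenylation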
Platelet DG rel: platelet dense granule release activity; human platelet-rich plasma, SFLLRN dense granule ATP release, luminescence; inhibition, %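 (compounds screened at 7.5 µM in platelet-rich plasma)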; hit rate 0.22% among 300,000; AID 1663;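 active = mean replicate score, as percent of positive control, at or above 50; inconclusive = mean below 50 but at least one replicate at or above 50; inactive = mean and every replicate below 50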
* hit, by the source's call; ? = inconclusive; nt = not tested or not shown. Shown are actives, neighbours in structure and some others; about 2.8% of the full set was active somewhere.

SMILES	pCIP destab	HIF act	AHR act	PolyA inh	Platelet DG rel
COc1ccccc1-c1sc2cc3c(cc2c1C#Cc1cncn1C)OCO3	nt	nt	65*	nt	nt
COc1ccc(NC(=O)c2cccs2)cn1	2	19*	-6	8	-2
Cc1csc(SCC(=O)Nc2ncc(Cl)c(C)c2Cl)n1	10	0	11	-3	4
COc1ccc(CNC(=O)CCc2nc(-c3ccccc3F)no2)c(OC)c1	-5	0	49*	2	-5
Cc1ccccc1-c1cc2nc(-c3ccc([N+](=O)[O-])cc3)cc(=O)n2[nH]1	-18	0	1	21	-2
O=C1C(Cl)=C(Nc2ccccc2O)C(=O)N1c1ccccc1	-4	2	55*	-3	0
c1ccc(-c2ccc(C(c3ccccc3)n3ccnc3)cc2)cc1 (centres undefined)	3	0	48*	-21	-2
Cc1ccc(O)c(Nc2ncnc3ccc([N+](=O)[O-])cc23)c1	-12	1	50*	-5	12
O=C(Nc1ccc2c(c1)OCO2)C1CCCN(S(=O)(=O)c2cccs2)C1 (centres undefined)	-4	0	66*	5	4
C#CCn1cc(/C=N/Nc2nc3ccccc3[nH]2)c2ccccc21	-11	5	127*	8	-3
CN(C)S(=O)(=O)c1cccc(NC(=S)N/N=C/c2cc(Br)ccc2O)c1	4	47*	9	-13	2
COC(=O)CCSCC(=O)N1N=C(c2ccc(OC)cc2)CC1c1cccc(OC)c1OC (centres undefined)	12	-1	18	7	7
Fc1cccc2sc(Nc3nc4c(F)cccc4s3)nc12	2	2	34	6	17
Cc1ccc(CNC(=O)CN(c2ccc(Cl)cc2)S(C)(=O)=O)cc1	0	0	5	-1	-5
COc1cccc(/C=N/n2c(SC)nnc2-c2ccccc2)c1OC	-4	0	61*	1	2
COc1ccccc1NC(=O)CCc1c(C)[nH]c(=O)c(C#N)c1C	-18	0	2	-5	40
O=C(CSc1ccc(-c2cccnc2)nn1)N1CCCc2ccccc21	-4	0	48*	-14	-2
O=c1[nH]c2ccccc2c2cn(-c3ccccc3)nc12	3	5	64*	-4	24
O=[N+]([O-])c1ccc2nc(SCc3cn4cc(Cl)ccc4n3)[nH]c2c1	-9	1	78*	2	-10
O=C(O)c1cccc(Sc2cc(Cl)ccc2C(=O)O)c1	nt	nt	-1	nt	nt
CSc1nc2c(C)c(C)c(C)c(C)c2[nH]1	-4	0	47*	-5	2
COc1ccc(-c2csc(/C=C/c3ccc4c(c3)OCO4)n2)cc1OC	6	1	54*	6	-6
NC(=O)c1ccccc1NC(=O)c1ccc2c(c1)OCO2	13	-16	39	1	20
COc1ccc(N2CCN(C(=O)CN(C)S(=O)(=O)c3cc(C)ccc3OC)CC2)cc1	-15	465*	0	-12	3
CCC(=O)NC(c1cccs1)c1cc(Cl)c2cccnc2c1O (centres undefined)	-5	31*	-2	-21	-2
SMILES	pCIP destab	HIF act	AHR act	PolyA inh	Platelet DG rel
O=C(CCN1C(=O)/C(=C\c2ccccc2)SC1=S)NNC(=O)c1ccncc1	8	0	3	-1	9
O=c1oc2ccccc2c(Nc2cccc3cccnc23)c1[N+](=O)[O-]	-16	0	57*	13	0
Cc1ccccc1CNC(=O)Nc1ccc(Cl)cc1	-10	2	0	4	0
CCc1nnc(NC(=O)C(NC(=O)c2ccccc2Cl)C(C)C)s1 (centres undefined)	2	0	1	-10	-1
Cc1ccc(C(=O)ONc2ccc(N=O)cc2)cc1	-2	0	1	-18	59*
CC(C)(C)c1ccc(C(=O)N2CCN(c3ncccn3)CC2)cc1	-14	0	3	8	16
O=C(/C=C/c1ccc(Br)cc1)c1ccco1	-5	1	-8	-15	1
COc1cccc(CNC(=O)CCCN2C(=O)C(c3ccccc3)Oc3cccnc32)c1OC (centres undefined)	-10	0	3	0	-9
O=C(Nc1c(C(=O)Nc2cccc(F)c2)oc2ccccc12)c1ccc2c(c1)OCO2	-8	1	5	-1	1
Cc1ccc(NC(=O)Cc2nc(CSc3nnc(-c4ccc5c(c4)OCO5)o3)cs2)cc1	-3	4	50*	-14	-4
Nc1nn(-c2ccccc2)c(N)c1N=Nc1ccccc1	4	3	21	-3	-1
Cc1nc2ccccc2c(=O)n1CCc1ccc(O)cc1	-7	0	-3	17	-4

Compound activity deposited in PubChem BioAssay by several laboratories.
